Glioma ERSR ind: induces the endoplasmic reticulum stress response in human glioma cells; U87-MG GRP78 promoter luciferase reporter, 16 h; Potency, µM, for the others: top-dose activation, actives largely listed as activators; actives 0.02% (n = 420,000); also: series mostly up to about 76 µM; % of control where 0% means no effect; nearly all actives have a fitted effect of over 35% in size
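Stably transfected U87-MG human glioma cells carrying a GRP78-based luminescent sensor were seeded at 1000 cells/well, pin-dosed with compounds and incubated 16 h. Luciferase reagent was then added, and end-point luminescence was read after 10 min at room temperature.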
12-LOX inh: ALOX12 (human) lipoxygenase inhibition; actives 1.1% (n = 580,000); P18054; Potency, µM (doses to about 108 µM), without a hit: at the top dose activity change, negative = inhibition, hits mostly inhibitors; purified 12hLO, xylenol orange hydroperoxide absorbance; also: % is scaled to controls: 0 for no effect and ±100 for the full control effect
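Purified human 12hLO (150 nM final) in 25 mM Hepes, 0.01% Triton X-100, pH 7.0 was preincubated 15 min at room temperature with compound. Then 40 uM arachidonic acid was added, 30 min. Hydroperoxide was read by Fe-XO absorbance ratio 573/405 nm.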
Sfp PPTase inh: blocks B. subtilis Sfp PPTase activity. Potency, µM, for the others: largest response in the series, negative = inhibition, hits mostly inhibitors. Q9F4F7. actives 3.5% (n = 310,000). Biochemical Sfp PPTase activity, qHTS;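 also: the enzyme is Sfp with the accession as filed and its product quenches rhodamine fluorescence; 0% = enzyme reaction without inhibitor and -100% = no enzyme wells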
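Compounds were incubated with enzyme (final 15 nM) for 15 min at room temperature before substrate addition started the reaction. Fluorescence at 525 nm excitation, 598 nm emission was recorded immediately and after 30 minutes.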
G9a block: blocks human histone lysine methyltransferase G9a | AID 504332 | Q96KQ7 | Potency, µM (highest dose often 102 µM), for inactives: at the top dose activity, negative = inhibition, most hits filed as inhibitors | actives 8.8% (n = 350,000) | G9a H3K9 monomethylation, AlphaScreen, 2 h; also: % is scaled to controls: 0 for no effect and ±100 for the full control effect; nearly all actives have a fitted effect of over 75% in size
Target sequence (Q96KQ7 913-1193 limits assumed): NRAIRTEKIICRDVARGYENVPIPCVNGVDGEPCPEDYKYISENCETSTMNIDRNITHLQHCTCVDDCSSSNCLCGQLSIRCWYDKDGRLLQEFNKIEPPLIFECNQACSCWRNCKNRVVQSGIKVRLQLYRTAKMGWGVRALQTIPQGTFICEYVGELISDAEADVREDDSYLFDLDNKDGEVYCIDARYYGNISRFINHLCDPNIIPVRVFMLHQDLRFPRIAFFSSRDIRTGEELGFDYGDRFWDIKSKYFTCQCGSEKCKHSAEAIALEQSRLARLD
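Chemiluminescent proximity detection of H3K9 monomethylation, read after 10 min bead incubation in the dark. Reaction: 20 nM G9a, 500 nM biotin-H3K9 peptide, 20 uM SAM cofactor, 2 h, room temperature, following 15 min enzyme-compound preincubation.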
VDR inh: blocks the human vitamin D receptor | P11473 | VDR-SRC2-3 peptide fluorescence polarization, 2 h | Potency, µM, for inactives: max response, negative = inhibition, hits mostly inhibitors | actives 0.93% (n = 400,000) | AID 504847; also: % is scaled to controls: 0 for no effect and ±100 for the full control effect
Target sequence (P11473 whole entry, looked up): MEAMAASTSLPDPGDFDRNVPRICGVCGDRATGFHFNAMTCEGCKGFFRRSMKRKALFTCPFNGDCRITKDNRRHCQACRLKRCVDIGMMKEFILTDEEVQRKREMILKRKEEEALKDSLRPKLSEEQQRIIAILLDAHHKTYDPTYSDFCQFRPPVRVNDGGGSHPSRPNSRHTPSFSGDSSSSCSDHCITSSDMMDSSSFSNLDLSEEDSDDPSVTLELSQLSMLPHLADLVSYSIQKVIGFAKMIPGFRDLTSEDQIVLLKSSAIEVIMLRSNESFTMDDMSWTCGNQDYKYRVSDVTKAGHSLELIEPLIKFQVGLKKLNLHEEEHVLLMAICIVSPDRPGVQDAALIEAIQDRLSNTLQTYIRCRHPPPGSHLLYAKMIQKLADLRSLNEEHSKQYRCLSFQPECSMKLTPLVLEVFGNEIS
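Measured by FP: displacement of SRC2-3 coactivator peptide from VDR by library compounds, following a two-hour ambient incubation.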
* hit, by the source's call; u = inconclusive; x = no result given; [ ] = another dose, or the depositor's remark. The sample as a whole holds a higher share of hits than the screen did. Calls follow the shape of the dose curve; as a rule, active = well fitted curve in the direction sought with a large enough effect; inconclusive = small, poorly fitted or top-dose-only effect, or another doubt; inactive = no such curve, though single readings can be large; an effect the other way counts as inactive or inconclusive. Potency is read from the fitted curve at half-maximal effect.

SMILES	Glioma ERSR ind	12-LOX inh	Sfp PPTase inh	G9a block	VDR inh
CCCN(CCC)Cc1cc(=O)oc2cc(C)c(Cl)cc12	2%	40µM*	x	x	x
Cc1cccc(NC(=O)c2ccc(N3CCCCC3)c([N+](=O)[O-])c2)n1	-4%	-29%	-6%	u	-4%
COc1ccc(-c2csc(NNC3=NCCCCC3)n2)cc1	-3%	u	13µM*	10µM*	u
O=C(NC1CCCCC1)c1ccc2ccccc2n1	x	1%	x	x	x
C(=N\c1nccs1)/Nc1nccs1	0%	u	-21%	28µM*	20%
N#Cc1ccc(OCC(=O)Nc2cc(S(=O)(=O)N3CCOCC3)ccc2N2CCCC2)cc1	-3%	24%	x	x	5%
CCOC(=O)C1CCN(S(=O)(=O)c2ccc3c4c2CC(=O)N4CC(C)S3)CC1 (stereo unspecified)	-2%	u	-11%	35µM*	-16%
NC(=O)C1CCN(C(=O)c2cc(C3CC3)nc3ccccc23)CC1	x	-4%	x	x	x
CN(C)c1ccc(C=Nc2ccc(Nc3ccccc3)cc2)cc1	x	7.9µM*	x	x	x
Cc1ccc(CN=Cc2[nH]c3ccc(Br)c(Cl)c3c2O)cc1	-2%	u	u	28µM*	-1%
Cc1nc2ccccn2c1-c1csc(Nc2cccc(C(=O)O)c2)n1	-2%	-19%	79µM*	45µM*	-11%
Cc1cccc(Nc2nc(-c3c(C)nc4ccccn34)cs2)c1	4%	-26%	50µM*	u	-9%
Cc1cc(=O)[nH]c(N/N=C/C2=C(N3CCOCC3)C(=C\c3ccc(Cl)cc3)/CC2)n1	-4%	u	40µM*	7.9µM*	89µM*
COC(=O)c1cc(-c2cc(C(F)(F)F)ccc2Cl)oc1C	x	-21%	x	x	x
Cc1cc(C)c2c(c1)[C@@H]1C=CC[C@@H]1[C@H](c1ccc(S(=O)(=O)N3CCOCC3)cc1)N2	-7%	u	10µM*	3.5µM*	u
O=C(CCCN1C(=O)/C(=C\c2ccccc2)SC1=S)Nc1ccc(C(=O)O)cc1	0%	-24%	7%	u	u
CC1CCC(C(C)C)C(OC(=O)COC(=O)c2ccc(=O)[nH]c2)C1 (stereo unspecified)	-4%	-5%	12%	-43%	-1%
CC(=O)Nc1ccc(S(=O)(=O)Nc2ccc(N3CCOCC3)cc2)cc1	-4%	-6%	13%	-44%[12.7 µM]	8%
Cc1cc(C)n(Cc2ccc(C(=O)Nc3cccc(Br)c3)o2)n1	5%	u	6%	79µM*	-13%
O=C(O)CCC(CNS(=O)(=O)c1ccc(Cl)cc1)C(F)(F)F (stereo unspecified)	x	-23%	x	x	x
O=C(NN1C(=O)/C(=C/C=C/c2ccco2)SC1=S)c1ccncc1	-5%	50µM*	7.9µM*	4µM*	52%
O=C1c2cccnc2C(=O)N1c1cccc([N+](=O)[O-])c1	-12%	0%	10%	5%	16%
C=CCNC(=O)/C(C#N)=C/c1c(C)nn(-c2ccccc2)c1Cl	5%	-8%	79µM*	-26%[59 µM]	u
Cc1ccc(C)c2c1CCC(=Cc1ccccc1[N+](=O)[O-])C2=O	-3%	-13%	x	x	x
CCc1nc(-c2c(-c3ccccc3)ncn2CCc2ccncc2)c(C)[nH]1	x	68%	x	x	x
SMILES	Glioma ERSR ind	12-LOX inh	Sfp PPTase inh	G9a block	VDR inh
COC(=O)C1=C(C)N(c2ccc(OC)c(OC)c2)C(=O)C1	-4%	-14%	11%	71µM*	-1%
CC(=O)Nc1ccc2nc(-c3ccc(Br)o3)[nH]c2c1	-4%	-16%	-72%	u	-15%
Cc1cccc(-c2cc(C(=O)Nc3cccc(C(F)(F)F)c3)[nH]n2)c1O	x	3%	x	x	x
O=S(Cc1cccc(F)c1)Cc1cccc(C(F)(F)F)c1 (stereo unspecified)	x	-17%	x	x	x
O=[N+]([O-])c1ccc(-c2ccc(/C=N/O)o2)cc1	3%	143%	0%	u	-16%
COc1cc(OC)cc(C(=O)/C(=C\c2ccco2)c2nc3ccccc3o2)c1	x	40µM*	x	x	x
C=CCNC(=O)/C(C#N)=C/c1ccccc1[N+](=O)[O-]	3%	-22%	-1%	u	-7%
Cc1cc(=O)[nH]c(NN=C2C3CC4CC(C3)CC2C4)n1	1%	-3%	45µM*	2.5µM*	0%
O=C(N/N=C/C(Br)=C\c1ccccc1)c1ccc2nc[nH]c2c1	1%	7%	50µM*	2%[59 µM]	u
COc1ccc(NC(=O)c2ccc3ccccc3c2)cc1NS(=O)(=O)c1ccc(F)cc1	1%	19%	10%	-6%[59 µM]	-3%
CN(C1=C(NC(=O)c2ccccc2)C(=O)c2ccccc2C1=O)C1CCS(=O)(=O)C1 (stereo unspecified)	-11%	u	20µM*	u	-20%
CCCCC(=O)NC(=S)Nc1cccc(Cl)c1N1CCCCC1	-4%	35µM*	10%	1%[59 µM]	4%
COCC1CN(C2CCC2)CC12CCN(C(=O)CCC1CCCC1)CC2 (stereo unspecified)	x	8%	x	x	x
CCc1cc(=O)n(CC(=O)Nc2ccc(C(=O)OC)cc2)c(-c2ccccc2)n1	x	-24%	x	x	x
Nc1nc(SCC(=O)NCc2ccccc2Cl)n[nH]1	x	-5%	x	x	x
Cc1ccc(N2CCN(C(=S)c3ccc(-c4ccccc4[N+](=O)[O-])o3)CC2)cc1	-3%	u	18µM*	7.1µM*	u
Cc1ccc(-n2nc3cc(C)c(N)cc3n2)cc1	-2%	45µM*	-18%	1.6µM*	u
CC(Sc1nc(C(F)(F)F)nc2ccccc12)C(=O)NCC1CCCCC1 (stereo unspecified)	x	36%	x	x	x
Cc1ccc(C(=O)N2CCC(C(NC(=O)c3ccccc3C)C(=O)NCC(C)C)CC2)cc1 (stereo unspecified)	x	4%	x	x	x
COc1cc(CNCc2ccccc2C(F)(F)F)cc(OC)c1	-4%	-33%	-23%	6.3µM*	-3%
Cn1c(=O)c(N)c2c3c(c(Br)ccc31)C(=O)c1ccccc1-2	-7%	-15%	1%	4.5µM*	-13%
Cc1ccc(-c2nnn(CC(=O)N(CC3CCCO3)C(C(=O)NC3CCCC3)c3ccc(O)cc3)n2)o1 (stereo unspecified)	-2%	-1%	1%	-40%	-9%
Fc1ccc(-c2nc(Nc3cccc(C(F)(F)F)c3)nc3c2COc2ccccc2-3)cc1	2%	-6%	x	3.5µM*	6%
CCONC(=O)C(C)Oc1cccc(C)c1C (stereo unspecified)	x	-11%	x	x	x
CC(=O)Nc1ccc(NC(=O)CNC(=O)c2ccc3nc(-n4cccc4)sc3c2)cc1	x	4%	x	x	x
CN(C)c1ccc(C(=O)OCc2ccccc2)cc1	4%	0%	2%	3%	-4%
CCc1cc(C(c2cccc(OC)c2)N2CCOCC2)c(NC(=O)c2ccccc2)s1 (stereo unspecified)	5%	0%	5%	5%	-15%
